This is part of a sample that, as a whole, favours compounds with a hit. Of some 83,000 tested, about 20% had one in any assay.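 Results are percent growth after 48 hours of single-concentration exposure. 100 means growth as in untreated cells, lower positive values show inhibition; negative values down to -100 show cell death.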 The source made the active and inactive calls. The calls were made as follows: active = growth percent below 10; inactive = the rest.

The test system of the assay is PC-3 prostate. Description: NCI-60 one-dose screen, 48 h (100 = growth as untreated, 0 = no growth, -100 = all killed). To be noted: 10 µM unless noted.
For the molecule `Cn1ccnc1C(=O)/C=C/c1ccc(CC(=O)Nc2ccccc2)cc1`, the growth is 25.7% (inactive). For the molecule `Cc1ccc2oc(=O)cc(C3c4ccc([nH]4)C(c4cc(=O)oc5ccc(C)cc45)c4ccc([nH]4)C(c4cc(=O)oc5ccc(C)cc45)c4ccc([nH]4)C(c4cc(=O)oc5ccc(C)cc45)c4ccc3[nH]4)c2c1` (stereo not given), the growth is -27.2% (active). As for `CC(C)(C)CC(C)(C)c1ccc(OCCOCC[N+](C)(C)Cc2ccccc2)cc1`, the growth was -13.9% (active). To `CN1CCN(CCCOc2cccc3nc(Nc4cc(Cl)cc(Cl)c4)ccc23)CC1` belongs 3.25% (active). The value for `CC(C)C[C@@H](NC(=O)[C@@H](Cc1ccccc1)NC(=O)c1cnccn1)B1Oc2ccc(C[C@H](NC(=O)[C@H](Cc3ccc4c(c3)OB([C@@H](CC(C)C)NC(=O)[C@@H](Cc3ccccc3)NC(=O)c3cnccn3)O4)NC(=O)[C@@H](N)CC3CCC4OB([C@@H](CC(C)C)NC(=O)[C@@H](CC5CCCCC5)NC(=O)C5CNCCN5)OC4C3)C(=O)NCCCC[C@@H]3NC(=O)[C@@H](Cc4ccccc4)NC(=O)[C@H](CC(=O)O)NC(=O)CNC(=O)[C@H](CCCNC(=N)N)NC3=O)cc2O1` (stereo not given in full) was -48.4% (active).

Regarding `CCN(CC)c1ccc(/C=N\NC(=O)/C=C/C=C/c2ccc3c(c2)OCO3)c(O)c1`, the growth is 40.9% (inactive). Consider `O=S(=O)(Nc1ccc(NS(=O)(=O)c2ccccc2)c(Cl)c1)c1ccccc1`, for which the growth is 88.7% (inactive). `COc1ccc(/C=C/c2nc3ccccc3nc2/C=C/c2ccc(OC)cc2)cc1`: the growth is 80.3% (inactive). Turning to `COc1ccc(/C=C/C(=O)c2cc(O)ccc2O)cc1`, the growth is 88.4% (inactive). On to `O=CNc1ccc2c(c1)Cc1cccc(NC=O)c1-2`, for which the growth was 95.2% (inactive). To `FC(F)(F)c1[nH]ncc1-c1nc2ccc3n[nH]c(C#Cc4cccnc4)c3c2c2c1CCCC2` belongs 47.1% (inactive); to `CCOc1cc2ncc(C#N)c(Nc3ccc(OCc4cccc(F)c4)c(Cl)c3)c2cc1NC(=O)CCCCC1CCSS1` (stereo not given), 83.9% (inactive); to `O=C(COc1ccc(-c2nc3cc(Cl)c(Cl)cc3[nH]2)cc1)N=Nc1c(O)[nH]c2ccccc12`, -50.6% (active).

Consider `Nc1n[nH]c2cc(F)c([C@@H]3Nc4ccc5[nH]ncc5c4[C@H]4C5CCC(C5)[C@@H]34)cc12` (stereo not given in full), for which the growth was 8.48% (active).

Regarding `C#CC(F)(F)[C@]1(O)CC[C@H]2[C@@H]3CCC4=CC(=O)CCC4=C3[C@@H](c3ccc(C(C)=O)cc3)C[C@@]21C`, the growth is 37% (inactive). Consider `CCCOc1cc2ccccc2cc1C(=O)Nc1nc(N)c2c(ccc3nccc32)[nH]1`, for which the growth was -27.9% (active). Turning to `CCc1nc(N)nc(N)c1C#CC(C)c1cc(-c2ccnc(C)c2)c2oc(C)nc2c1` (stereo not given), the growth is 16.5% (inactive). Take `Clc1ccc2c(NCCCCNc3nc(N4CCCCC4)nc4ccccc34)ccnc2c1`: the growth was 25.6% (inactive). As to `O=c1ccccc(-c2ccc(-c3ccco3)cc2)c1O`, the growth is 32% (inactive). `CCOC(=O)c1c(C)oc2ncnc(N3CCN(C(=S)Nc4ccccc4)CC3)c12`: the growth was 91.8% (inactive). In the case of `CCN1CCN(c2nc(NCCNc3ccnc4cc(Cl)ccc34)c3ccccc3n2)CC1`, the growth was 24.7% (inactive). For the molecule `COc1ccc(-c2n[nH]nc2-c2csc3ccccc23)cc1OC`, the growth was 27.8% (inactive). On to `COc1ccc(O)c(N=Nc2nccs2)c1`, for which the growth was 67.3% (inactive).

For `O=C(Oc1cccnc1)c1ccsc1Nc1ccnc(C(F)(F)F)c1`, the growth is 83.8% (inactive). Consider `Oc1ccccc1-c1nnc(CNc2ccc(Cl)cc2)o1`, for which the growth was 34.5% (inactive). As for `NC1=C(Cl)C(=O)c2ccc(S(N)(=O)=O)cc2C1=O`, the growth is 1.22% (active). To `CCOc1cc2ncc(C#N)c(Nc3ccc(F)c(Cl)c3)c2cc1NC(=O)CC1CCSS1` (stereo not given) belongs -72.6% (active); to `Clc1ccc2c(NCCCCNc3nc(N4CCOCC4)nc4ccccc34)ccnc2c1`, 38.9% (inactive); to `Cc1ccc(-c2onc3c(=O)[nH]nc(-c4ccccc4)c23)cc1`, 25.8% (inactive). For the molecule `CN(Cc1cc(Cl)cc(Cl)c1O)Cc1cc(Cl)cc(Cl)c1O`, the growth is 80.9% (inactive). For `CCN1CCN(c2nc(NCCCNc3ccnc4cc(Cl)ccc34)c3ccccc3n2)CC1`, the growth was 37% (inactive). For `CSc1ccc(-c2ccccc(=O)c2O)cc1`, the growth is 30.9% (inactive). To `Clc1ccc2c(NCCCNc3nc(-n4ccnc4)nc4ccccc34)ccnc2c1` belongs 73.3% (inactive); to `CC1CCNC(C)C1` (stereo not given), 90.3% (inactive). To `COc1ccc(NC(=O)c2ccc(/C=C/C(=O)c3ncc[nH]3)cc2)cc1` belongs 92.3% (inactive).
